# Data taken from PubChem BioAssay AID504834 (National Center for Advancing Translational Sciences (NCATS), 2011).
# Among all 320,000 compounds or so, about 22,000 (6.9%) were called active. Not shown: some 27% with an inconclusive outcome. The list comes from a sample in which actives are over-represented; it also holds similar structures and randomly drawn compounds. Unmarked numbers belong to inactive results. The call rests on the fitted dose curve; in most records, active means well fitted inhibition curve with a large enough effect; inconclusive means small, poorly fitted or top-dose-only effect, or another doubt; inactive means no such curve, though single readings can be large or run the other way.
# Assay: Primary qHTS for delayed death inhibitors of the malarial parasite plastid, 96 hour incubation
# Details: P. falciparum luciferase reporter growth; series mostly up to 28.7 µM; activity change, negative = inhibition: at the top concentration
# Method in brief: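 Two parasite generations (96 h, 37 C, 5% CO2) of compound exposure in infected erythrocytes (0.05% parasitemia, 2% hematocrit). Luciferase-reporter P. falciparum; decreased luminescence indicates inhibited growth, aimed at apicoplast-acting delayed death.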
# On the % scale 0 is the no-effect control and ±100 the full control effect; potency means the concentration at half of the fitted maximal effect.
Structure (SMILES),"activity change, negative = inhibition",Potency
CC(C)(C)NC(=O)C(c1ccco1)N(Cc1ccc2c(c1)OCO2)C(=O)Cn1nnc2ccccc21 (stereo unspecified),–,14.7 µM (active)
Cc1ccc(N(NC(=O)C(C)(C)O)C(=O)c2ccccc2)cc1C,2.62%,–
O=C(CN1CCC(O)(c2ccccc2)CC1)Nc1ccc2c(c1)OCCO2,22.7%,–
Cc1nc(-c2ccc(F)cc2)c(CC(=O)N(C)CC(=O)Nc2c(C)cccc2C)s1,-26.7%,–
COc1ccccc1N(C)C(=O)c1cc(S(=O)(=O)N2CCc3ccccc32)cn1C,0.199%,–
O=C1Nc2cc(C(=O)N3CCN(c4ccc(F)cc4)CC3)ccc2NC1CSCc1cccc(F)c1 (stereo unspecified),-19%,–
Cc1cccc(OCCC(=O)OCc2csc(CC(=O)Nc3ccccc3C)n2)c1,-1.27%,–
COC(=O)c1ccc(OC(=O)c2cnccn2)cc1,-0.0686%,–
C[n+]1cc(-c2ccccc2)oc1-c1ccccc1,65.7%,–
O=S(=O)(NC1CCN(S(=O)(=O)c2ccc3c(c2)OCCO3)CC1)c1c(F)cccc1F,–,11.7 µM (active)
COCC(=O)Nc1c(C(=O)N2CCCC2)oc2ccccc12,-7.27%,–
COc1cc(/C(=C/c2ccccc2)c2ccccc2)c2c(c1)oc1ccccc12,–,13.1 µM (active)
COc1ccccc1-n1ccnc(SCC(=O)NC2CCCCC2)c1=O,-12.4%,–
CC(=O)NCC(O)c1ccc([N+](=O)[O-])cc1 (stereo unspecified),10.7%,–
Cc1ccc(OCC(=O)N2CCN(S(=O)(=O)c3ccc(Cl)s3)CC2)cc1C,–,9.28 µM (active)
CC(C)(O)C(=O)NN(C(=O)c1ccccc1)c1cccc(Br)c1,-4.06%,–
CCOC(=O)CNC(=O)c1nn(-c2cccc(OC)c2)c(=O)c2ccccc12,60.4%,–
O=C(c1ccc2c(c1)OCCO2)C1CCN(S(=O)(=O)c2cccc(F)c2)CC1,-2.68%,–
CN(CC#CCC(c1ccccc1)c1ccccc1)C(C)(C)C,–,4.65 µM (active)
CC(C)c1ccc(S(=O)(=O)NC2CCCC2)cc1,53.9%,–
CCC(=O)Nc1ccc(C(=O)Nc2cccc(OC)c2)cc1,25.3%,–
CN(CC(=O)Nc1ccccc1Cl)C(=O)c1ccccc1SCC(=O)N1CCCC1,-6.58%,–
COc1cccc(CNC(=O)c2nnn(CC(=O)Nc3cc(C)ccc3C)c2N)c1,–,11.7 µM (active)
CCN1CCN(C(=O)C2CCN(S(=O)(=O)c3cc(Cl)ccc3Cl)CC2)CC1,17.3%,–
COCCNC(=O)COc1ccc(C)c(C)c1,24.7%,–
CCc1noc(C)c1C(=O)N1CCN(S(=O)(=O)c2cccc(C(F)(F)F)c2)CC1,-2.53%,–

Structure (SMILES),"activity change, negative = inhibition",Potency
O=C(Nc1ccc2ccccc2c1)Nc1ccc2snnc2c1,–,4.65 µM (active)
CC[C@H](C)C(=O)N[C@H]1CCCN1C(=O)/C=C/c1ccccc1,41%,–
Nc1cccc(S(=O)(=O)Nc2ccc(SC(F)F)cc2)c1,39.2%,–
Cc1ccc2[nH]c(=O)c(CN(CCCN(C)C)C(=O)Nc3cccc(Cl)c3)cc2c1,–,2.94 µM (active)
COc1ccccc1CCNC(=O)CN1C(=O)NC2(CCCC2)C1=O,-0.162%,–
COCCNC(=O)c1ccc2nc(Cc3ccc(OC)c(OC)c3)oc2c1,-26.7%,–
Cc1ccc(S(=O)(=O)N2CCCC2C(=O)NCc2ccco2)cc1 (stereo unspecified),-13.6% [at 5.75 µM],–
CCC1(c2ccccc2)NC(=O)N(CC(=O)c2ccc3c(c2)OCO3)C1=O (stereo unspecified),7.08%,–
CCc1noc(C)c1C(=O)N1CCCSC1=Nc1ccccc1OC,-9.42%,–
C=CCNC(=S)N/N=C/c1ccc(C)s1,–,4.65 µM (active)
COc1ccc(C[C@H]2CN3C(=NC[C@H]3C)N2CCNC(=O)CCC2CCCCC2)cc1,–,6.57 µM (active)
CC1=C(C(=O)OCC2CCCCC2)C(c2ccc(F)cc2)NC(=O)N1 (stereo unspecified),1.16%,–
CCN(CC(=O)Nc1ccc2c(c1)OCO2)S(=O)(=O)c1ccccc1,20.2%,–
Cc1c(OC(C)C(=O)N[C@@H](Cc2ccccc2)C(=O)O)ccc2c3c(c(=O)oc12)CCCC3 (stereo partly specified),87.3%,–
CC1CCCCC1NC(=O)COC(=O)Cc1ccc(Br)cc1 (stereo unspecified),27.3%,–
Cc1cccc(N2CCN(C(=O)COCc3cc(-c4ccc5c(c4)OCO5)on3)CC2)c1C,63.5%,–
CCN(CC(=O)Nc1c(F)cccc1F)C(=O)c1cnc(C)cn1,26.6%,–
Cn1c(SCC(=O)N2CCCC2)nnc1-c1ccc2c(c1)OCO2,-17.5%,–
COc1cc(C2C(C(=O)c3ccco3)=C(O)C(=O)N2c2cc(C)on2)ccc1OCc1ccccc1 (stereo unspecified),-4.61%,–
CC1(C)CC(=O)C2=C(C1)Nc1cc(C(=O)c3ccccc3)ccc1NC2c1ccccn1 (stereo unspecified),24.6%,–
O=C(Nc1ccncc1)c1ccccc1[N+](=O)[O-],0%,–
Cc1cc(=O)oc2cc(OCCC[n+]3ccccc3)ccc12,–,4.65 µM (active)
CN(C(=O)c1cccc([N+](=O)[O-])c1)c1ccccc1C(=O)NCc1ccccc1,9.28%,–
NS(=O)(=O)c1cccc(NC(=O)CC23CC4CC(CC(Br)(C4)C2)C3)c1,23.8%,–
O=C(Nc1ccc2c(c1)CCC2)c1cccc(S(=O)(=O)Nc2ccccc2Cl)c1,39%,–
